Screen size: about 320,000 compounds; about 2,100 (0.66%) were called active. About 53% were inconclusive and are not listed. Calls follow the shape of the dose curve; as a rule, active = well fitted inhibition curve with a large enough effect in the signal ratio, with a control signal flat (not every such curve was filed as active); inconclusive = small, poorly fitted or top-dose-only effect, or effect the other way, or a change in a side signal; inactive = flat fitted curve, though single readings scatter; the % refers to the signal ratio. This excerpt belongs to a sample that is enriched for actives.
Potency is read from the fitted curve at half-maximal effect.

The nature of the test: qHTS Assay for Lipid Storage Modulators in Drosophila S3 Cells.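 As to cell number change: cells counted by Cell Tracker Red CMTPX staining in the red channel.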 As to lipid storage change, negative = inhibition: % is scaled to controls: 0 for no effect and ±100 for the full control effect. The note with it: BODIPY lipid droplet fluorescence, 18-24 h, cells fed with added oleic acid; cell number change: measured here: cell count max response; series mostly up to 46.1 µM; lipid storage change, negative = inhibition: at the top concentration. The gist of the method: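 Drosophila S3 cells got compounds at several concentrations plus oleic acid (400 uM solution). Laser-scanning cytometry with 488 nm excitation read lipid droplets at 500-530 nm and cells at 575-640 nm. Percent activity was relative to 20 uM Triacsin C.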
Turning to `Cc1cccc(Oc2ncnc(N)c2[N+](=O)[O-])c1C`, the “lipid storage change, negative = inhibition” value is -2.92% (inactive) and the cell number change was 1.6%.
As for `CCc1ccc(NC(=O)c2ccc(NC(=O)C3CCCO3)cc2)cc1` (configuration not stated), the molecule was called inactive and the cell number change was 8.55%.
Take `O=C(Cn1c(C(F)(F)F)nc2ccccc21)N=Nc1c(O)[nH]c2ccc(Br)cc12`: the outcome was inactive.
For the molecule `Cn1c(=O)c2c(O)c(Cc3ccccc3)c(=O)[nH]c2n(C)c1=O`, the “lipid storage change, negative = inhibition” value is 29.3% (inactive).
Turning to `CCOC(=O)N1CCN(C(=O)c2oc3ccc(S(=O)(=O)N4CCCCC4)cc3c2C)CC1`, the “lipid storage change, negative = inhibition” value is 14% (inactive).
Consider `O=C(C1COc2ccccc2O1)N1CCCCC1` (configuration not stated), for which the “lipid storage change, negative = inhibition” value is -14.7% (inactive) and the cell number change worked out at 3.75%.
The like results for `N#C/C(=C/c1ccccc1[N+](=O)[O-])c1nnc2n1CCCCC2` were, in that order, -12.1% (inactive) and 5.26%.
As to `CCSCCc1nnc(NC(=O)Nc2cccc(C(F)(F)F)c2)s1`, the Potency is 20.6 µM (active) and the cell number change is -21.6%.
Regarding `CS(=O)(=O)N1CCC(C(=O)Nc2ccc(Cl)c(C(F)(F)F)c2)CC1`, the result was inactive and the cell number change turned out to be -15.8%.
In the case of `COc1ccc(N2CCN(S(=O)(=O)c3ccc(-c4cc(C)no4)s3)CC2)cc1`, the Potency was 23.1 µM (active).
Consider `C=C(C)Cn1c(-c2ccncc2)n[nH]c1=S`, for which the molecule was classed as inactive and the cell number change was -24.7%.
Regarding `COc1ccc(-c2nc3c(n2O)CCC/C3=N\O)cc1`, the Potency was 4.61 µM (active) and the cell number change is 4.07%.
On to `CCOc1ccc(S(=O)(=O)N2CCN(C(=O)c3cc(C4CC4)nn3-c3ccccc3)CC2)cc1`, for which the molecule was classed as inactive and the cell number change was -18%.
For `Cc1[nH]n(-c2ccccc2)c(=O)c1N=O`, the “lipid storage change, negative = inhibition” value was -14.1% (inactive) and the cell number change was -9.61%.
The like results for `COc1ccc(C(=O)Nc2ccccc2N2CCOCC2)cc1Br` were, in that order, 5.74% (inactive) and -0.289%.
With `CC1(C)Cc2c(cnn2-c2ccc(F)cc2)C(NC(=O)c2ccoc2)C1` (configuration not stated), the “lipid storage change, negative = inhibition” value was 22% (inactive) and the cell number change was 6.57%.
For the molecule `O=C(Nc1cccc(-c2csc(Nc3cccc(C(F)(F)F)c3)n2)c1)c1cc([N+](=O)[O-])cc(C(F)(F)F)c1`, the “lipid storage change, negative = inhibition” value is -7.39% (inactive) and the cell number change is -14.2%.
For the molecule `CC(C)CN(CC(C)C)C(=O)COn1nnc2ccc(S(=O)(=O)N3CCOCC3)cc21`, the “lipid storage change, negative = inhibition” value was 4.64% (inactive) and the cell number change was 3.81%.
Regarding `CC(=O)c1ccccc1C(=O)N1CCCC(CNC(=O)c2ccccc2Cl)C1` (configuration not stated), the molecule was called inactive.
Turning to `Cc1cccc(-n2cc(CN3CCCN(C=O)CC3)c(-c3cccc(F)c3)n2)c1`, the “lipid storage change, negative = inhibition” value is -3.6% (inactive) and the cell number change is -4.39%.
As for `CC(=O)N1c2c(cc(Br)cc2S(=O)(=O)NCc2ccc3c(c2)OCO3)CC1C` (configuration not stated), the “lipid storage change, negative = inhibition” value was -20.4% (inactive) and the cell number change came out at -27.2%.
As to `COc1cc(/C=C2/C(=O)N(c3ccc(Br)cc3)N=C2C)cc([N+](=O)[O-])c1O`, the outcome was inactive.
As for `Fc1ccc(-c2ccc(/C=N/n3cnnc3)o2)cc1`, the Potency was 10.3 µM (active) and the cell number change is -15.7%.
With `Cc1cc(Nc2c(C)n(C)n(-c3ccccc3)c2=O)c2ccccc2n1`, the “lipid storage change, negative = inhibition” value is -9.37% (inactive) and the cell number change was -23.8%.
`Cc1noc(C)c1COC(=O)c1csc2c1CCCC2`: the “lipid storage change, negative = inhibition” value was -16.4% (inactive).
As for `Cc1ccc(C(=O)N2CCN(Cc3ccccc3)CC2)o1`, the “lipid storage change, negative = inhibition” value is 4.58% (inactive) and the cell number change stood at 15.9%.
As for `CCOc1ccc(Cn2nnc(C(=O)NCCc3ccc(Cl)cc3)c2N)cc1`, the Potency is 18.4 µM (active) and the cell number change is 1.29%.
Consider `CCOC(=O)[C@@H]1[C@H]2COc3ccccc3[C@H]2N2C(=O)N(c3ccc(C(F)(F)F)cc3)C(=O)[C@]12C`, for which the Potency was 1.46 µM (active) and the cell number change was 21.9%.
Consider `c1ccc(-c2nc(-c3nccc4ccccc34)oc2-c2ccccc2)cc1`, for which the outcome was inactive and the cell number change was determined as -5.47%.
Consider `Cc1ccc(NC(=O)c2cc(-n3cnnc3)ccc2Cl)cc1`, for which the “lipid storage change, negative = inhibition” value was 10.7% (inactive) and the cell number change is -2.68%.
Consider `COc1cccc(NC(=O)C2CC(=O)n3cnnc3S2)c1` (configuration not stated), for which the “lipid storage change, negative = inhibition” value is -20.3% (inactive) and the cell number change came out at -29%.
`COc1cc(NC(=O)N[C@H](C(=O)O)C(C)C)cc(OC)c1`: the Potency was 5.8 µM (active) and the cell number change is -13.1%.
In the case of `CCSc1nc2ccccc2n1CCC(=O)O`, the result was inactive.
For the molecule `N#C/C(=C\c1c[nH]c2ccccc12)c1nnc2n1CCCCC2`, the “lipid storage change, negative = inhibition” value was 0.21% (inactive) and the cell number change was determined as 6.3%.
The corresponding values for `CN(c1ccccc1)c1ccc(/C=C(\C#N)c2nnc3n2CCCCC3)cc1[N+](=O)[O-]` are -19.9% (inactive) and 0.8%.
Turning to `CCOc1ccc(N(CC(=O)NC2CCCCCC2)S(=O)(=O)c2ccccc2)cc1`, the outcome was inactive and the cell number change amounted to 24.3%.
Consider `O=C(Nc1cc(Cl)ccc1-n1cncn1)c1ccc([N+](=O)[O-])o1`, for which the “lipid storage change, negative = inhibition” value is 13% (inactive) and the cell number change came to 8.28%.
Consider `COC(=O)C1C2C=CC3(CN(C(C)c4ccc(OC)cc4)C(=O)C13)O2` (configuration not stated), for which the Potency is 16.4 µM (active) and the cell number change was -5.31%.
Consider `O=C(c1ccc([N+](=O)[O-])o1)N1CCOCC1`, for which the “lipid storage change, negative = inhibition” value was -11.5% (inactive) and the cell number change is -1.55%.
Regarding `O=C1C2C3c4ccccc4C(c4ccccc43)C2C(=O)N1/N=C/c1cccc(O)c1` (configuration not stated), the molecule was called inactive and the cell number change is 9.29%.
In the case of `N#C/C(=C/c1cccc([N+](=O)[O-])c1)c1nnc2n1CCCCC2`, the Potency was 2.59 µM (active) and the cell number change was -13.7%.
`CCN(C(=O)c1ccccc1Cl)c1ccccc1`: the Potency was 23.1 µM (active).
Regarding `COc1cccc(NC(=O)C2C3C=CC4(O3)C2C(=O)N(CCCN2CCCCC2)C4C(=O)NC2CCCCC2)c1` (configuration not stated), the result was inactive and the cell number change is 1.59%.
For `COC(=O)[C@@H](Cc1ccc(O)cc1)NC(=O)[C@H]1CCC(=O)N1C(=O)OCc1ccccc1`, the “lipid storage change, negative = inhibition” value was -26.1% (inactive) and the cell number change is -3.5%.
Turning to `C=CC(C)N1C(=O)S/C(=C\c2ccc(N3CCOCC3)cc2C)C1=O` (configuration not stated), the Potency was 4.11 µM (active).
As for `CCC(=O)N1CCN(c2ccc(Cl)cc2NC(=O)Cc2ccccc2)CC1`, the “lipid storage change, negative = inhibition” value is 13.8% (inactive) and the cell number change worked out at 12.9%.
For the molecule `C=CCSc1nsc(NC(=O)Nc2ccc(F)cc2)n1`, the Potency is 5.17 µM (active) and the cell number change is -16.2%.
Take `Cn1nccc1NC(=O)COCC(=O)O`: the “lipid storage change, negative = inhibition” value is 1.45% (inactive) and the cell number change is 11.4%.
As for `CS(=O)(=O)N1CCN(c2ccccc2NC(=O)c2ccc([N+](=O)[O-])o2)CC1`, the “lipid storage change, negative = inhibition” value was -12.3% (inactive) and the cell number change was -11.1%.
On to `COc1cc(NC(=S)NCc2cccnc2)cc(OC)c1OC`, for which the “lipid storage change, negative = inhibition” value was 7.12% (inactive) and the cell number change was found to be 5.48%.
The like results for `Cc1ccccc1S(=O)(=O)Oc1ccccc1C(=O)Oc1ccccc1` were, in that order, -2.83% (inactive) and -11.7%.
In the case of `Cc1ncoc1C(=O)Nc1ncc([N+](=O)[O-])s1`, the “lipid storage change, negative = inhibition” value was -4.91% (inactive) and the cell number change is -6.04%.
As to `CCN=C1S/C(=C/c2ccc(-c3ccc(F)cc3)o2)C(=O)N1CC`, the Potency was 18.4 µM (active) and the cell number change was 4.49%.
Consider `O=C(Nc1ccccc1N1CCOCC1)c1ccc([N+](=O)[O-])o1`, for which the “lipid storage change, negative = inhibition” value is 2.83% (inactive) and the cell number change is -0.54%.
For the molecule `CC(C)(C)CNC(=O)[C@]1(C)CCC[C@@]2(C)C3CC[C@@]4(C)C[C@]3(CCC21)CC4=O` (some centres not stated), the “lipid storage change, negative = inhibition” value is 7.09% (inactive) and the cell number change came out at -13.8%.
The corresponding values for `O=C(CCC1CCCC1)Nc1ccccc1-c1ccccc1` are 4.16% (inactive) and -0.161%.

The record behind these values is PubChem BioAssay AID2685 (National Center for Advancing Translational Sciences (NCATS), 2010).
